Shown are actives, neighbours in structure and some others; about 0.25% of the full set was active somewhere.
Tb PFK inh-1: qHTS Assay to Find Inhibitors of T. brucei phosphofructokinase; ATP-dependent 6-phosphofructokinase (Trypanosoma brucei brucei), O15648; T. brucei PFK, ADP-Glo luminescence; Potency, µM (titrated, usually from 57.5 µM), for the others: at the top dose activity, negative = inhibition, actives largely listed as inhibitors; 330,000 tested, 0.17% active;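 also: 0% = uninhibited 1x PFK enzyme wells and -100% = no-enzyme wells; nearly all actives have a fitted effect of over 60% in size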
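Luminescent ADP detection (ADP-Glo, two-step: ATP depletion then ADP-to-ATP conversion for luciferase) reported PFK activity after 45 min room-temperature reaction of 1.25 nM enzyme with 0.5 mM F6P and 0.1 mM ATP at pH 8.0.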
ERG Ets-DNA blk: qHTS for Small Molecule Inhibitors of the ERG Ets/DNA interaction. Transcriptional regulator ERG (Homo sapiens), P11308. fluorescence polarization, His-ERG Ets domain / labelled DNA. Potency, µM (top dose mostly 76.9 µM), inactives show at the highest dose FP activity, negative = inhibition, usual class: inhibitors. 370,000 tested, 0.028% active; active = well fitted inhibition curve with a large enough effect in the polarisation, with a control signal flat; inconclusive = small, poorly fitted or top-dose-only effect, or effect the other way, or a change in a side signal; inactive = no such curve, though single readings can be large or run the other way; the % refers to the polarisation;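 also: polarization taken with two DNA probes labelled with fluorescein and Texas red; % of control where 0% means no effect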
Target sequence (P11308 whole entry, looked up, the tested form may be a part): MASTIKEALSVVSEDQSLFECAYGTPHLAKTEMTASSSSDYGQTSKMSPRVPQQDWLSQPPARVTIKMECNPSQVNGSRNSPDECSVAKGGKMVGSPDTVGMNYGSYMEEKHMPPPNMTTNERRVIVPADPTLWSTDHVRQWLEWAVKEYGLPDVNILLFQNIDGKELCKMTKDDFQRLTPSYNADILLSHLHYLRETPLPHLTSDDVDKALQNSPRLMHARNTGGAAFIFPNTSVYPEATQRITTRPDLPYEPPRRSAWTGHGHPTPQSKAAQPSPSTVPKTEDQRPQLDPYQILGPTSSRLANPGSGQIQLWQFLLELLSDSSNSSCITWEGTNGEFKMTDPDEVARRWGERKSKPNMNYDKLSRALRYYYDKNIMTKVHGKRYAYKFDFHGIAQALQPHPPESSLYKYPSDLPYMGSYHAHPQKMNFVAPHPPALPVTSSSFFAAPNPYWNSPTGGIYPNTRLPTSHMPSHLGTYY
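His-tagged ERG Ets domain (1 uM in the protein solution; 300mM KCl, 50mM Tris-HCl, 1mM EDTA, 1mM DTT, pH 7.5) received compound, then a probe mix of 5 nM fluorescein-DNA and 100nM Texas-615-DNA. Fluorescence polarization was read for both dyes.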
Chronic BCR inh: qHTS Assay to Find Inhibitors of Chronic Active B-Cell Receptor Signaling. 340,000 tested, 0.05% active. AID 493014, 2011. Potency, µM (highest dose often 46.1 µM), for the others: at the top dose activity change, negative = inhibition, most hits filed as inhibitors. ABC-DLBCL IkBa-CBG/CBR reporter, luminescence ratio, 4 h; active = well fitted inhibition curve with a large enough effect in the signal ratio, with a control signal flat, not every such curve was filed as active; inconclusive = small, poorly fitted or top-dose-only effect, or effect the other way, or a change in a side signal; the % refers to the signal ratio;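 also: plate controls were basal doxycycline-induced cells for no effect and cells given 10 µM MG132 for full effect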
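Cell line TMD8 (human ABC DLBCL), stably expressing tet-inducible CBG68-IkBa fusion and CBR; IMDM/0.5% FBS; cpd up to 46 uM; dox induction, 4 h, 37C/5% CO2; dual luminescence; green/red ratio; MG132 control.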
Pin1 inhibitor: qHTS Assay to Find Inhibitors of Pin1; Peptidyl-prolyl cis-trans isomerase NIMA-interacting 1 (Homo sapiens), Q13526; Pin1 FP peptide displacement, HiFluor488, 10 min; Potency, µM (top dose mostly 115 µM), for inactives: at the highest dose activity, negative = inhibition, hits mostly inhibitors; 390,000 tested, 0.009% active; active = well fitted inhibition curve with a large enough effect in the polarisation, with a control signal flat, not every such curve was filed as active; inconclusive = small, poorly fitted or top-dose-only effect, or effect the other way, or a change in a side signal; inactive = no such curve, though single readings can be large or run the other way; the % refers to the polarisation; also: % is scaled to controls: 0 for no effect and ±100 for the full control effect
PGK inhibitor: qHTS Assay to Find Inhibitors of Phosphoglycerate Kinase; AID 602233, 2012; Phosphoglycerate kinase, glycosomal (Trypanosoma brucei brucei), P07378; Potency, µM (titrated, usually from 57.5 µM), inactives show at the top dose activity change, negative = inhibition, usual class: inhibitors; PGK/GAPDH coupled, Kinase-Glo luminescence, 60 min; 380,000 tested, 0.043% active; also: % is scaled to controls: 0 for no effect and ±100 for the full control effect; nearly all actives have a fitted effect of over 60% in size
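Luminescent ATP detection (Kinase-Glo Plus) follows a 60-minute room-temperature incubation, with wells lacking PGK as controls. Buffer: 100 mM TEA (pH 7.6), 5 mM MgCl2, 0.01% Tween-20. Coupling enzyme GAPDH (100 nM final) supplies unstable 1,3-BPG in-well.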
TbPFK ATP: Tb PFK orthogonal confirmatory assay using ATP depletion (Kinase-Glo Plus) as an alternative measure of Tb PFK activity: Hit Validation; shares compounds with Tb PFK inh-1; Tb PFK enzyme, ATP depletion, Kinase-Glo Plus luminescence; Potency, µM (highest dose often 57.5 µM), without a hit: at the top dose inhibition; 1,100 tested, 47% active; calls by dose curve; also: nearly all actives have a fitted effect of over 60% in size
Tb PFK inh-2: Inhibitors of T. brucei phosphofructokinase: Hit Validation; purified T. brucei PFK, ADP-Glo luminescence, 45 min; shares compounds with Tb PFK inh-1; 1,100 tested, 41% active; Potency, µM (doses to about 57.5 µM), without a hit: top-dose activity change, negative = inhibition, actives largely listed as inhibitors; AID 504637, 2011;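 also: plate controls were full PFK enzyme control for no effect and no enzyme control for full effect; nearly all actives have a fitted effect of over 60% in size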
Starred values were filed as active, the others as inactive; i = inactive; ? = inconclusive; . = no result shown. Unless noted, calls follow the shape of the dose curve; as a rule, active = well fitted curve in the direction sought with a large enough effect; inconclusive = small, poorly fitted or top-dose-only effect, or another doubt; inactive = no such curve, though single readings can be large; an effect the other way counts as inactive or inconclusive. Potency is read from the fitted curve at half-maximal effect.

SMILES | Tb PFK inh-1 | ERG Ets-DNA blk | Chronic BCR inh | Pin1 inhibitor | PGK inhibitor | TbPFK ATP | Tb PFK inh-2
CC(C)C1O/C(=N/C(=O)Nc2ccc(Cl)c(Cl)c2)NC1=O (stereo unspecified) | 9.53µM* | 1.6% | ? | -1.0% | 7.4% | 23.9µM* | 26.9µM*
O=c1c(O)cccc2cc(O)c(O)c(O)c12 | 6.75µM* | 5.3% | 13.3% | . | 0.794µM* | 0.426µM* | 0.477µM*
CCCCCn1ncc2c3sc(C)cc3n(C)c2c1=O | . | . | . | -1.3% | . | . | .
O=C(CCc1ccccc1)Nc1ncnc2c1C(c1ccccc1)c1c(ccc3ccccc13)O2 (stereo unspecified) | . | . | . | 50.1% | . | . | .
O=C(O)c1ccc2c(c1)C(=O)N([C@@H](Cc1ccc(O)cc1)C(=O)O)C2=O | 4.5% | . | -6.6% | ? | . | . | .
Cc1[nH]c(=S)sc1Cc1ccc(Cl)c(Cl)c1 | 19µM* | . | -7.0% | . | . | 26.9µM* | 23.9µM*
O=C(Cc1cccc(C(F)(F)F)c1)Nc1ccc(S(=O)(=O)N2CCCC2)cc1 | ? | 4.2% | -6.8% | 5.8% | -9.0% | ? | ?
NCCC(=O)Nc1cccc(-c2nn3c(=O)cc(N4CCNCC4)nc3s2)c1 | . | . | . | 0.6% | . | . | .
O=C1NC(=S)S/C1=C/c1ccc(N2CCOCC2)o1 | 26.9µM* | 108.5% | ? | ? | -22.0% | 12.3% | -13.8%
O=C(O)c1ccccc1C(=O)Nc1ccc(Br)c(C(F)(F)F)c1 | ? | 8.9% | -15.8% | -0.3% | -3.6% | 2.1% | -0.2%
O=C1c2ccccc2C(=O)N1SC1CCCCC1 | ? | -1.9% | ? | 1.1% | i | 9.53µM* | 15.1µM*
CC(=O)OCC(NC(=O)C(CCCCNC(=O)OCc1ccccc1)NC(=O)OC(C)(C)C)C1OC(n2cc(C)c(=O)[nH]c2=O)C(OC(C)=O)C1OC(C)=O (stereo unspecified) | . | . | . | -5.0% | . | . | .
N#CCSc1nnc(CNc2cccc(Cl)c2)o1 | 23.9µM* | -14.0% | 0.0% | -1.9% | 1.5% | 13.5µM* | 21.3µM*
O=C(OCC#CCSc1nnc(-c2cccc3ccccc23)o1)c1ccc(SC(F)(F)F)cc1 | . | . | . | -1.5% | . | . | .
Nc1nc(=S)c2ncn(C3CCCC3)c2[nH]1 | ? | -3.7% | ? | -5.4% | -5.5% | ? | ?
